ELG1 DNA repair: blocks ELG1-dependent DNA repair in HEK293T cells. HEK293T ELG1-luciferase reporter, luminescence, 16 h; DNA damage induced by 5-fluorouridine. Potency, µM (series often up to 46.1 µM), for inactives: at the top dose activity change, negative = inhibition, actives largely listed as inhibitors. 330,000 compounds, 2.3% hits. AID 504467; note: potency is the fitted concentration of half-maximal effect; nearly all actives have a fitted effect of over 55% in size
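Reporter activity after DNA damage by 5-fluorouridine is monitored. Compound-treated cells incubate 16 hr at 37 °C, then ONE-Glo is added for 30 min before luminescence reading.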
FBPA coupling cs: counter-screen for Giardia aldolase inhibitors: coupling enzyme system | coupling enzyme system counterscreen, AmpLite Red fluorescence | activity change, negative = inhibition, % at 58.2 µM, hits read low | 290,000 compounds, 0.67% hits | AID 2472; in the data active = activity change below about -30%
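Counterscreen of the coupled detection system alone, without aldolase: glyceraldehyde-3-phosphate coupling enzymes plus AmpLite Red readout. Compounds at 57.5 uM final, 10 min RT preincubation, 20 min RT reaction, fluorescence 525/598 nm.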
TSHR antagonist: blocks TSH signaling through the human TSH receptor. TSHR-expressing cells, TSH-stimulated cAMP HTRF, 2 h; active compounds read low. activity change, negative = inhibition, % at 11.5 µM. 330,000 compounds, 0.2% hits;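 active = activity change below a set negative limit, meaning inhibition stronger than a set level, cut at about -70% in these data; inconclusive = activity change between two set negative limits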
Target sequence (P16473 whole entry, looked up): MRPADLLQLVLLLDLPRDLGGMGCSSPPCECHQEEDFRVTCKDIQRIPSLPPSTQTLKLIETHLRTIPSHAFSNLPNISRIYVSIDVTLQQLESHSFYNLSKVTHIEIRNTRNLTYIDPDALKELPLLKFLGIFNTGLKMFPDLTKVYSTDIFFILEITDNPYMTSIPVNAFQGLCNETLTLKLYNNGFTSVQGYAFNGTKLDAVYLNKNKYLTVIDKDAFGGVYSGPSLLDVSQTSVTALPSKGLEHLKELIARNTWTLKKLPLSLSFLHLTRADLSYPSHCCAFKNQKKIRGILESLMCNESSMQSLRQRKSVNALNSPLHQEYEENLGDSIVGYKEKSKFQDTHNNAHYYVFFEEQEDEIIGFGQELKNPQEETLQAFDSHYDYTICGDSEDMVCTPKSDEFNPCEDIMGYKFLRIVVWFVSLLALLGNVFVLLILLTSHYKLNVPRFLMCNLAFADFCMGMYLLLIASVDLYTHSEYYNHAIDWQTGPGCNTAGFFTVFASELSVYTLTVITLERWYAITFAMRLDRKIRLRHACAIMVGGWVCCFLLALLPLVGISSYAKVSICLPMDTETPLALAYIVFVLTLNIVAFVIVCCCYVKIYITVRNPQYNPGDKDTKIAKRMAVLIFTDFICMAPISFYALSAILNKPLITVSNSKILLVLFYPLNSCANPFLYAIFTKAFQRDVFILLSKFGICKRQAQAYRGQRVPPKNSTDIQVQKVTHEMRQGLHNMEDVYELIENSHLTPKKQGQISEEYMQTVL
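TSHR-expressing cells were treated with compounds, then stimulated with TSH at EC80 (4nM final) for 2 hours at 37 deg C. Cellular cAMP was measured by HTRF competition between lysate cAMP and cAMP-d2 for a cryptate-labelled anti-cAMP antibody.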
VP16 counter: inhibits Gal4-VP16 luciferase reporter, ROR gamma counter-screen; Drosophila S2 Gal4-VP16 UAS-luciferase, luminescence, 20 h; Potency, µM (top dose mostly 53.6 µM), for the others: at the top dose activity, negative = inhibition, hits mostly inhibitors; 310,000 compounds, 3.5% hits;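 note: Gal4-VP16 expression switched on by copper sulfate through the metallothionein promoter; potency is the fitted concentration of half-maximal effect; nearly all actives have a fitted effect of over 50% in size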
RORg inh: inhibitors of mouse ROR gamma transcriptional activity; P51450; Potency, µM (titrated, usually from 53.6 µM), without a hit: at the highest dose activity change, negative = inhibition, actives largely listed as inhibitors; Drosophila S2 Gal4-RORgamma UAS-luciferase reporter, 20 h; 310,000 compounds, 5.4% hits; note: potency is the fitted concentration of half-maximal effect; nearly all actives have a fitted effect of over 60% in size
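Drosophila S2 cells stably expressing Gal4-DBD/mouse RORγ fusion under metallothionein promoter plus UAS-luciferase; compound 1 h, then 700 uM CuSO4 induction for 20 h at ambient temperature; inhibition read as reduced luminescence.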
* = called active by the depositor; ? = inconclusive; . = not tested or not shown. Shown are actives, neighbours in structure and some others; about 8% of the full set was active somewhere. Unless noted, calls come from the whole dose curve; as a rule, active = well fitted curve in the direction sought with a large enough effect; inconclusive = small, poorly fitted or top-dose-only effect, or another doubt; inactive = no such curve, though single readings can be large; an effect the other way counts as inactive or inconclusive. % is set by controls: 0 for no effect and ±100 for the full control effect.

SMILES	ELG1 DNA repair	FBPA coupling cs	TSHR antagonist	VP16 counter	RORg inh
O=c1cnc2cnc(OCc3ccccc3)nc2n1CCc1ccccc1	.	1	.	-4%	42%
O=C(NCc1ccccn1)C1(C(F)(F)F)C/C(=C\CCO)CCCO1 (stereo unspecified)	.	2	.	10%	-7%
CCCCCn1c(CN2CCN(Cc3ccccc3)CC2)nc2c1c(=O)n(C)c(=O)n2C	21µM*	0	3	-13%	?
CCOC(=O)c1cc(S(=O)(=O)N2CCCC2)cn1C	5%	1	0	3%	-15%
Cc1c(Cl)cccc1-n1c(SCC(=O)N2CCC(C(=O)O)CC2)nc2ccccc2c1=O	1%	-1	2	21%	3%
Cc1ccc(NC(=O)C2CCN(S(=O)(=O)c3cccc4nonc34)CC2)nc1	21µM*	-1	-9	6%	28%
Cc1[nH]c2ccccc2c1CN1CCc2ccccc2C1	?	0	-2	?	11µM*
Cc1cccc(OCC(=O)NCc2cc(C)nc3ccccc23)c1	15µM*	3	1	0%	14%
Cc1ccc2oc(-c3cccc(N)c3)nc2c1	?	-4	-10	?	11µM*
COc1ccc(CNC(=S)N/N=C/c2ccncc2)cc1	7%	1	-3	?	?
COc1cc(/C=N/O)ccc1OCc1ccc(C(=O)O)cc1	?	10	-9	4µM*	1µM*
O=C(NCCC(=O)N1CCN(S(=O)(=O)c2ccccc2F)CC1)Nc1ccccc1	-12%	.	-26	.	.
N#Cc1cccnc1N1CCN(C(=O)c2cccs2)CC1	2%	0	-2	1%	-3%
O=C1NC[C@H](c2ccccc2)OC(=O)[C@H](Cc2ccc(F)cc2)C/C=C\C[C@@H]1CC(=O)N(CCO)Cc1ccccc1	?	.	-9	.	.
CCn1c(C(=O)N2CCC(C(=O)NCc3ccc4c(c3)OCO4)CC2)cc2sccc21	7.3µM*	0	19	-10%	?
CC(C)(C)c1ccc(S(=O)(=O)N2CCC(c3nc4ccc(Cl)cc4[nH]3)CC2)cc1	21µM*	2	-10	-8%	?
CC1CCC2(CC1)NC(=O)N(CC(=O)c1ccc(Cl)s1)C2=O (stereo unspecified)	14%	.	6	10%	1%
CC1(c2ccc3c(c2)OCCCO3)NC(=O)N(CC(=O)NCCc2ccccc2)C1=O (stereo unspecified)	0%	.	2	.	.
O=C(NC1CCCCC1)C(c1ccccc1F)N(C(=O)c1csnn1)C1CCCC1 (stereo unspecified)	5%	0	45	4%	-32%
CC(=O)N[C@@H](Cc1ccc(O)cc1)C(=O)N[C@H](C(=O)N[C@@H](C)C(=O)N[C@H](C#N)CC(=O)O)C(C)C	.	.	1	.	.
COc1ccccc1NC(=O)CN1CCN(CC(=O)Nc2ccc(Cl)c(C(F)(F)F)c2)CC1	18µM*	-3	-5	?	?
CN(C)CCN1CCc2ccccc21	.	-43*	.	2%	-12%
O=C(Nc1cccc(-c2cn3c(n2)SCC3)c1)c1ccc(Br)o1	?	1	31	7%	?
CCOC(=O)C1CCCN(C(=O)c2cc3c(OC)c(OC)c(OC)cc3[nH]2)C1 (stereo unspecified)	-2%	0	-5	3%	0%
CCc1cccc(C)c1NC(=S)NCCc1c(C)[nH]c2ccc(C)cc12	-25%	-1	0	5.6µM*	2.2µM*
SMILES	ELG1 DNA repair	FBPA coupling cs	TSHR antagonist	VP16 counter	RORg inh
O=C(NC(=S)Nc1ccccc1F)c1ccc(Br)o1	?	3	2	?	4.5µM*
Cc1cccc(-c2noc(CCCC(=O)Nc3cccnc3)n2)c1	-29%	-1	10	?	-12%
COC(=O)[C@@H]1C[C@@]2(O)[C@H](O)[C@H](O)[C@H](O)C[C@H]2N1Cc1c(F)cccc1Cl	.	7	.	-17%	7%
CC(CCc1ccccc1)NC(=S)NC(=O)c1ccco1 (stereo unspecified)	4%	-5	4	-70%	11µM*
CCC(Oc1ccccc1)C(=O)N(C)CC(=O)N(CC(C)C)c1c(N)n(CC(C)C)c(=O)[nH]c1=O (stereo unspecified)	7%	.	18	.	.
Cc1ccc2nc(/C(C#N)=C\c3ccc(Oc4ccc([N+](=O)[O-])cn4)cc3)[nH]c2c1	5.2µM*	1	-16	5%	45%
Cc1ccccc1-c1cc(C(=O)NCc2cccc(C(F)(F)F)c2)n(CC2CC(c3cccnc3)=NO2)n1 (stereo unspecified)	16µM*	.	-15	.	.

Screens: PubChem BioAssay, National Center for Advancing Translational Sciences (NCATS)
